# Sampled rows, rich in hits. Any-hit rate of the full collection: about 1.6%.
# FUS yeast rescue: rescues growth of FUS-expressing yeast; S. cerevisiae FUS-expressing, growth rescue, OD600, 24 h; Potency, µM (top dose mostly 76.6 µM), most hits filed as activators; hit rate 0.24% among 390,000; AID 1347120;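 note: plate controls were DMSO vehicle for no effect and reference control for full effect; nearly all actives have a fitted effect of over 55% in size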
#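 Restored growth of FUS-toxic S. cerevisiae, read as 600 nm absorbance after 24 h at 30C in galactose medium (starting OD 0.005). Controls CP55940 and DMSO.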
# gsp antag: antagonists of gsp mutant (McCune-Albright syndrome). hit rate 0.4% among 340,000. AID 624288. Potency, µM (titrated, usually from 76.9 µM), inactives show at the highest dose activity change, negative = inhibition, actives largely listed as inhibitors. gsp-mutant cells, cAMP HTRF, 30 min; calls by dose curve; cell line not stated here;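 note: intracellular cAMP measured with PDE inhibitor Ro 20-1724 present during compound exposure; % is set by controls: 0 for no effect and ±100 for the full control effect; nearly all actives have a fitted effect of over 65% in size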
#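 Cells, 2000/well, grown 16–24 h in DMEM 10% FBS with 0.5 mg/ml G418, then compounds plus […] (300 uM addition stock), 30 min at 37C. cAMP read by HTRF (cAMP-d2 and anti-cAMP antibody-K in lysis buffer) after 30 min RT.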
# ALOX12 inh: ALOX12 (human) lipoxygenase inhibition; P18054; hit rate 1.1% among 580,000; Potency, µM (highest dose often 108 µM), without a hit: at the highest dose activity change, negative = inhibition, hits mostly inhibitors; purified 12hLO, xylenol orange hydroperoxide absorbance; note: % is set by controls: 0 for no effect and ±100 for the full control effect
# Target sequence (P18054 whole entry, looked up): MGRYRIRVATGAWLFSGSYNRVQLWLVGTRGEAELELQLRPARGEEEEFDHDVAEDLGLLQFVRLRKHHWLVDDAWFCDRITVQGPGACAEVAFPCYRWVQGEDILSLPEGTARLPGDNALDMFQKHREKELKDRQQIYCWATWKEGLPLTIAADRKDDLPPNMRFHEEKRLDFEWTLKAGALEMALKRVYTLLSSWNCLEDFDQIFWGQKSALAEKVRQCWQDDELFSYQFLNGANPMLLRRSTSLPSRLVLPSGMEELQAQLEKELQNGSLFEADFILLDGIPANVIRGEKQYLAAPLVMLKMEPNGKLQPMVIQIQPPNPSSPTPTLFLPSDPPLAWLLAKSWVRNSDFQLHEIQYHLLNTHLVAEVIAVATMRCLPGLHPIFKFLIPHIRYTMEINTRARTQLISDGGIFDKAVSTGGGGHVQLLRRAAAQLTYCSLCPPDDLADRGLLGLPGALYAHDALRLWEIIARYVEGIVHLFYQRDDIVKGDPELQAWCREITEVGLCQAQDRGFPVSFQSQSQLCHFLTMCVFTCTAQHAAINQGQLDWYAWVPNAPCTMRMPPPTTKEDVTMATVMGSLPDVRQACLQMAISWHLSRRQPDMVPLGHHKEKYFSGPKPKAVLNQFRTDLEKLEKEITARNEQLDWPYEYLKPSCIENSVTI
#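 Hydroperoxide product was detected by ferrous iron/xylenol orange as the 573 to 405 nm absorbance ratio. Arachidonic acid at 40 uM (final) was turned over for 30 min at room temperature by 150 nM human 12hLO, pH 7.0 Hepes buffer, after 15 min compound preincubation.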
# gsp ag: agonists of gsp mutant (McCune-Albright syndrome). gsp mutant cells, cAMP HTRF, 30 min. Potency, µM (titrated, usually from 76.9 µM), inactives show top-dose activation (cAMP increase), usual class: activators. hit rate 0.13% among 340,000. AID 624287; active = well fitted activation curve with a large enough effect; inconclusive = small, poorly fitted or top-dose-only effect, or another doubt; inactive = no such curve, though single readings can be large or run the other way; cell line not stated here;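 note: phosphodiesterase inhibitor Ro 20-1724 added with compounds to block cAMP breakdown; nearly all actives have a fitted effect of over 60% in size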
#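 Cells stably selected in G418 were plated at 2000/well, grown 16-24 hr, then given compounds in DMSO with the PDE inhibitor […] (300 uM solution added) for 30 min at 37C; cAMP was read by HTRF.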
# Mito fusion yeast: blocks mitochondrial division or promotes mitochondrial fusion | AID 485298 | S. cerevisiae fusion-defective mutant growth rescue, CellTiterGlo 48 h | hit rate 0.23% among 320,000 | Potency, µM (top dose mostly 46.1 µM), without a hit: at the highest dose growth rescue (activation), most hits filed as activators; note: % of control where 0% means no effect; nearly all actives have a fitted effect of over 45% in size
#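 Read-out: ATP-based luminescence (CellTiterGlo, 10 min ambient) reporting growth of fusion-defective ts yeast after 48 hours at 37C on glycerol/ethanol YPEG medium in the presence of compound.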
# Active calls of the source: *; i = inactive; u = inconclusive; x = no result given; ! = a repeat was not active; [ ] = dose if it differs, or a comment. Unless noted, calls come from the whole dose curve; as a rule, active = well fitted curve in the direction sought with a large enough effect; inconclusive = small, poorly fitted or top-dose-only effect, or another doubt; inactive = no such curve, though single readings can be large; an effect the other way counts as inactive or inconclusive. Potency is the fitted concentration of half-maximal effect.
SMILES,FUS yeast rescue,gsp antag,ALOX12 inh,gsp ag,Mito fusion yeast
C[C@@H](NC(=O)c1[nH]cnc1C(=O)Nc1ccc(Cl)cc1)c1ccccc1,i,-4%,u,-54%,-28%
CC(=O)NC(CCc1ccc(Cl)c(Cl)c1)c1cccc(O)c(=O)c1 (configuration not stated),i,x,40µM*,-30%,x
COc1ccc(-n2c(Cc3cccs3)nnc2SCC(=O)Nc2ccc3c(c2)OCCO3)cc1,u,32µM*,0%,-28%,-3%
Cc1noc(NS(=O)(=O)c2ccc(N/C=C\C(=O)c3ccncc3)cc2)c1C,i,22%,u,20µM*,1%
CC1CN(Cc2ccccc2)c2ccccc2NC1=S (configuration not stated),x,-33%,35µM*,-31%,-2%
Oc1ccc(NCc2ccccc2OCc2ccc(Cl)cc2)cc1,i,x,124%,x,x
CC(=O)Oc1c(Br)cc(N(C(C)=O)S(=O)(=O)c2ccccc2)c2ccccc12,i,-16%,13µM*,-41%,-12%
Cc1c(-c2ccccc2)oc2c(C(=O)NCCCN3CCCCC3)cccc2c1=O,x,x,-8%,x,x
CCCCOc1ccc2c(=O)c(-c3cc(C(=O)OC)oc3C)c(C)oc2c1,x,x,45µM*,x,x
COc1cc(OC)cc(OCc2nc3c(n2Cc2ccccc2)C(=O)N(Cc2cccc(Cl)c2)CCN3)c1,x,x,47%,x,x
CC1(C)Cc2c(ccc3ccccc23)/C(=C/C(=O)N2CCCCC2)N1,i,35µM*,u,-5%,-1%
CC(C)(C)c1ccc(/C=N/c2sc3c(c2C#N)CCCC3)cc1,x,x,28µM*,x,x
O=C1S/C(=C\C=C\c2ccco2)C(=O)N1c1ccccc1,u,-11%,28µM*,28%[15.4 µM],-2%
COc1ccc(C(CC(=O)c2ccc3c(c2)OCO3)C(=O)O)cc1OC (configuration not stated),i,x,-13%,u,x
COc1ccc(CN2CCN(Cc3c[nH]c4ccccc34)CC2)cc1OC,i,x,1.1µM*,-65%,x
Cc1ccc(NS(=O)(=O)c2ccc(Cl)c(NC(=S)NC(=O)C3CCCCC3)c2)cc1Cl,i,-4%,13µM*,0%,8%
CCc1noc(Cn2c(=O)c(C#N)cn(C3CC3)c2=O)n1,x,x,45%,x,x
CC(O)c1ccc(NC(=O)c2nn(C(C)C)c(=O)c3ccccc23)cc1 (configuration not stated),x,x,-9%,x,x
N#CC1=C(N)SC(N)=C(C#N)C1c1ccc(C(F)(F)F)cc1,x,x,x,x,0%
Oc1ccc(NCc2ccccc2OCc2ccccc2)cc1,i,7%,11µM*!,0%,1%
CCOC(=O)N1CCN(CC(=O)Nc2nc3ccccc3s2)CC1,i,-7%,5%,-12%[15.4 µM],1%
COc1cc(/C=C2\SC(=Nc3ccccc3)N(CCc3c[nH]c4ccccc34)C2=O)ccc1OC(C)C(=O)O (configuration not stated),u,35µM*,u,8%[15.4 µM],-16%
CCCCn1c(=O)c(CCc2ccccc2)nc2c1c(=O)[nH]c(=O)n2Cc1ccccc1,x,x,35µM*,x,x
Fc1ccc(NC(=S)Nc2cc(-c3ccccc3)[nH]n2)cc1Cl,i,-83%,28µM*,3%[15.4 µM],-1%
O=c1c2ccccc2sc2nc(C3CCCCC3)n(Cc3ccco3)c(=O)c12,i,-5%,u,27%,3.5µM*
SMILES,FUS yeast rescue,gsp antag,ALOX12 inh,gsp ag,Mito fusion yeast
O=S1(=O)CC/C(=N\Nc2ccccc2)c2ccsc21,i,0%,35µM*,-45%,-3%
O=C(N[C@@H]1CN(Cc2cc(F)cc(F)c2)C[C@H]1CO)c1ccccc1,x,x,9%,x,x
COc1ccc2nc(-c3ccco3)c(-c3ccco3)nc2c1,x,-14%,18µM*,2%,3%
COC1CN(c2ccc(C)cc2)C12CCN(C(=O)Cc1ccccc1)CC2 (configuration not stated),x,x,23%,x,x
O=C(NCCCc1ccccc1)c1cc(-c2cccc3ccccc23)nc2ccccc12,x,x,-31%,x,x
Cc1noc(-c2cn(C3CCN(C(=O)c4cccc(C(F)(F)F)c4)CC3)nn2)n1,x,x,9%,x,x
C[C@@H]1CCCCO[C@@H](CN(C)S(=O)(=O)c2ccccc2)[C@@H](C)CN([C@H](C)CO)C(=O)c2cc(NS(=O)(=O)c3ccc(F)cc3)ccc2O1,14µM*,x,0%,7%,x
Cc1cc(Cl)ccc1OCC(=O)NNC(=O)C1CCN(c2ncnc3sc(C)c(C)c23)CC1,u,35µM*,206%,17%,29%
CCN(CC(=O)Nc1c(F)cccc1F)C(=O)CCc1nc2sc3c(c2c(=O)[nH]1)CCCC3,u,-3%,14µM*,-9%[15.4 µM],2%
Nc1nccnc1C(=O)NCc1ccc(-n2cccn2)nc1,x,x,0%,x,x
Cc1ccc(-c2cc(C(=O)OC(C)C(=O)NC3CCCC3)c3ccccc3n2)o1 (configuration not stated),x,x,6.3µM*,x,x
COc1ccc(N/N=C(/C#N)S(=O)(=O)c2nsc(C)c2C#N)cc1,i,-21%,u,17%,0%
CNc1nc(-c2[nH]c(C)c(C(=O)OC)c2C)cs1,x,x,20µM*,x,x
Cc1nc(NC2CCCC2)sc1C(=O)NCc1ccncc1,x,x,8%,x,x
COc1cccc(CNC(=O)[C@@H]2C[C@@H](O)CN2C2CCN(C(=O)C3(c4ccccc4)CC3)CC2)c1,x,x,-1%,x,x
Cc1cnn(Cc2cc(C(=O)N3CCCCCC3c3nnc(-c4ccccc4)o3)no2)c1 (configuration not stated),x,x,57%,x,x
O=C(NC1CCCCC1)N1CCCC(c2noc(COc3ccccc3F)n2)C1 (configuration not stated),x,x,10%,x,x
CC(C)CCNc1nc(C(=O)Nc2nccs2)cs1,x,x,48%,x,x
Cc1ccc(C(=O)NCc2nnc3cc(-c4nc(C5CC5)no4)ccn23)cc1F,x,x,-6%,x,x
COC1=C(OC)C(=O)c2ccccc2C1=O,x,x,-6%,x,26µM*
O=C(Cc1ccc(Cl)cc1)N1CCN(c2ccccc2O)CC1,x,x,32µM*,x,x
c1ccc(CCNc2nc(-c3c[nH]c4ccccc34)cs2)cc1,x,x,45µM*,x,x
CNC(=O)C(C)NC(=O)c1cccc(Cl)c1Cl (configuration not stated),x,x,15%,x,x
C[C@@H]1CN([C@@H](C)CO)C(=O)CCCn2nncc2CO[C@@H]1CN(C)C(=O)c1ccc(N2CCN(C)CC2)cc1,i,x,-12%,10µM*,x
O=C(Nc1ccncc1)c1cccc(OCc2ccc(F)cc2)c1,x,x,35%,x,x
Cc1ccc(CN(Cc2ccco2)C(=O)c2cc3ccccc3oc2=O)cc1,x,x,-11%,x,x
S=C1NC(c2cccs2)=CC(c2ccc(Br)cc2)N1 (configuration not stated),x,u,40µM*,4%,u

# High-throughput results (PubChem)
